Shn3 inh set2: reduction of Shn3 3'UTR firefly luciferase signal, primary screen, Schnurri-3 inhibitor project, cell-based, Clone20 osteoblasts, set 2; AID 588674, 2011; Clone20 osteoblast Shn3 3'UTR firefly luciferase, 24 h; inhibition, % at 12.5 µM; actives 0.52% (n = 360,000);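 active means mean inhibition of at least 75% with every replicate also reaching 75%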;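 further: 0% = median of neutral control wells and 100% = pilot-screen positive control compound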
LMP1 NFkB inh: EBV LMP1-driven NF-kappaB luciferase reporter inhibitors, primary screen, cell-based, luminescence, single point; LMP1-induced NF-kappaB luciferase reporter cells; inhibition, % at 12.5 µM; actives 0.69% (n = 350,000); in the data active means inhibition above about 41%;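 further: 0% = neutral control wells and 100% = reference inhibitor control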
NR5A2 inv ag: LRH-1 (NR5A2) inverse agonists, primary screen, cell-based, luminescence, HEK293T, StAR-luciferase reporter | Nuclear receptor subfamily 5 group A member 2 (Homo sapiens), O00482 | LRH-1 transfected, 24 h | inhibition, % at 3.6 µM | actives 0.13% (n = 360,000);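 active means inhibition above the mean inhibition of all tested compounds plus 3 SD, cut at about 73% in these data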;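 further: 0% = DMSO wells and 100% = reporter-only cells lacking LRH-1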
NCOA1 inh: SRC1 coactivator transcriptional activity inhibitors, primary screen, cell-based, luminescence; Nuclear receptor coactivator 1 (Homo sapiens), Q15788; HEK293 GAL4-SRC1 luciferase reporter; inhibition, % at 3.6 µM; actives 0.12% (n = 360,000);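 active means inhibition above the campaign mean plus 3 SD, with each screening campaign given its own cutoff, cut at about 60% in these data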;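 further: 0% = DMSO treated cells and 100% = gossypol at 36 µM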
SRC2 inh: inhibition of GAL4-SRC2 driven luciferase reporter, primary screen, SRC2 inhibitor project, cell-based, luminescence. Nuclear receptor coactivator 2 (Homo sapiens), Q15596. HEK293 GAL4-SRC2 luciferase reporter. inhibition, % at 9 µM. actives 0.17% (n = 370,000);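 active means inhibition above the mean inhibition of all tested compounds plus 3 SD, set per campaign, cut at about 52% in these data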;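 further: 0% = DMSO treated cells and 100% = cells given Gossypol at 36 µM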
Target sequence (Q15596 whole entry, looked up, the tested form may be a part): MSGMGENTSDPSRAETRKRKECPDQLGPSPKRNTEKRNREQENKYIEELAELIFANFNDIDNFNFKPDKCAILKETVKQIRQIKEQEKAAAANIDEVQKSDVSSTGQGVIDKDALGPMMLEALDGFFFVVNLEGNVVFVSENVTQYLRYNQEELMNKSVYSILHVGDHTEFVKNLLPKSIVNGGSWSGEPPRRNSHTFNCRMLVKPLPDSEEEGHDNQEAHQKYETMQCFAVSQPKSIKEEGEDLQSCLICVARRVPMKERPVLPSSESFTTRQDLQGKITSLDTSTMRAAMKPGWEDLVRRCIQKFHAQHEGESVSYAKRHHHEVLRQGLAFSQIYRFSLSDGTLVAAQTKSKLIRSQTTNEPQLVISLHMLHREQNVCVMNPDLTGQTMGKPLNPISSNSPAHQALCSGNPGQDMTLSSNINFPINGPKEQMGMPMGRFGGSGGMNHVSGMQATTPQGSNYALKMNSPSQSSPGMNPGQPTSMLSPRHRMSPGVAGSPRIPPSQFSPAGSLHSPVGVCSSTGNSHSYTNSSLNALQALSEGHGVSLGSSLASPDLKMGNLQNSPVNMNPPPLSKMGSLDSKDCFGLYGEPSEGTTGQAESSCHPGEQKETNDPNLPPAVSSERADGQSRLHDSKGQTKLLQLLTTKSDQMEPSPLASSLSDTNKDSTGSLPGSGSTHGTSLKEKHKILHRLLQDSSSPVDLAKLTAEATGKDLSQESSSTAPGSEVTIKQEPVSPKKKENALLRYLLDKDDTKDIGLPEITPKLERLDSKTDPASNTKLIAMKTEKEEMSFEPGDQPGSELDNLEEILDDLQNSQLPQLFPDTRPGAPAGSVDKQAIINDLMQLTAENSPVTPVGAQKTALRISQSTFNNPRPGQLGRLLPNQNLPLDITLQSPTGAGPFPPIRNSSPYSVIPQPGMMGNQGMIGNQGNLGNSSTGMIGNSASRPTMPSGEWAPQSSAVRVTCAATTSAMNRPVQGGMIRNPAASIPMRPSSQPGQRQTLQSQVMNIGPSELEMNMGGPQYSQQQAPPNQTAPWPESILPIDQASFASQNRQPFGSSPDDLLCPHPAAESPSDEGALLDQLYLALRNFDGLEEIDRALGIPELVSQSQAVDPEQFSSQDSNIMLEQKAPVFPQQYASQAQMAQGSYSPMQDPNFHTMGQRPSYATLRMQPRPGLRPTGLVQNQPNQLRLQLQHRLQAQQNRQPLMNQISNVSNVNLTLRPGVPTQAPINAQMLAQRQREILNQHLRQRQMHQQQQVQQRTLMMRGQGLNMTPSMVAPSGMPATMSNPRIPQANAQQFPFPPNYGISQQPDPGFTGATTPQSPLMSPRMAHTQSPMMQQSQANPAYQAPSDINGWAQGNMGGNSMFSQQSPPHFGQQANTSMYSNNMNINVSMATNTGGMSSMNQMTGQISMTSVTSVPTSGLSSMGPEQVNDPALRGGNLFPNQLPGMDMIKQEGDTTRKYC
NCOA3 inh: SRC3 coactivator transcriptional activity inhibitors, primary screen, cell-based, luminescence; Nuclear receptor coactivator 3 (Homo sapiens), Q9Y6Q9; HEK293 GAL4-SRC3 luciferase reporter; inhibition, % at 3.6 µM; actives 0.17% (n = 360,000); AID 588352, 2011;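 active means inhibition above a per-campaign cutoff, the mean of all compounds plus 3 SD, cut at about 60% in these data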;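 further: 0% = DMSO-treated cells and 100% = gossypol-treated cells at 36 µM; higher means less SRC3-driven luciferase light from the GAL4 reporter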
* marks the source's active call; other numbers are inactive results; nt = no result shown. Only some compounds are listed: those with a hit (about 1.2% of all), similar ones and a draw of the others.

SMILES	Shn3 inh set2	LMP1 NFkB inh	NR5A2 inv ag	NCOA1 inh	SRC2 inh	NCOA3 inh
O=C(O)CCn1nnc(-c2cccs2)n1	-9.3	-12.3	-16.8	-8.0	-5.5	-14.2
COc1ccc(C(=O)NNC(=S)NC(=O)/C=C/c2cccs2)cc1	58.1	13.1	15.2	-21.8	10.7	5.0
Clc1ccc2nc(-c3ccc4c(c3)OCO4)cn2c1	-3.2	60.1*	-131.3	-96.1	-23.1	-58.0
COc1ccc(Nc2nc(NCCO)nc(N3CCCC3)n2)cc1	-4.7	5.1	2.8	3.2	-4.1	-16.0
Cc1ccsc1/C=C/c1ccc2cccc(O)c2n1	-31.3	-16.7	-89.4	-107.4	-62.0	-117.6
NNC(=O)COc1ccc(-c2nccc(-c3ccc(F)cc3)n2)cc1	22.5	23.6	13.4	-32.5	53.2*	-3.3
CN(C)CC(=O)N[C@H]1C[C@@H]2O[C@@H](CO)CC[C@@H]2O[C@@H]1CCc1ccc(C2=CCCCC2)cc1	nt	nt	nt	nt	-25.9	nt
S=C(NCCc1ccccc1)Nc1cccc2cnccc12	89.3*	23.5	45.0	19.2	18.4	28.0
COc1ccccc1NS(=O)(=O)c1cc(NC(=O)c2ccc(Cl)nc2)ccc1Cl	87.2*	32.7	38.2	23.0	17.9	39.6
COc1ccc(OC)c(/C=C/c2ccc3cccc(O)c3n2)c1	-3.0	17.6	0.7	-5.1	-26.4	-3.4
C=C1C(=O)O[C@@H]2[C@H]1[C@@H](OC(=O)/C(C)=C/C)C/C(C)=C\C(=O)/C=C(\C)[C@@H]2O	-31.3	66.7*	-80.4	-47.2	-1.4	-24.0
COC(=O)[C@]12C[C@H](CC(=O)NCc3ccc(C)o3)C(=O)N(Cc3ccc4c(c3)OCO4)C1=C[C@H](COCc1ccccc1)O[C@@H]2C	nt	nt	nt	nt	3.9	nt
O=C1CN(C(=O)c2ccc(F)c(S(=O)(=O)N3CCOCC3)c2)c2ccccc2N1	31.5	46.1*	-26.9	1.2	-13.3	15.0
Cc1ccc(S(=O)(=O)/C(=C/Cl)NC(=O)c2ccccc2)cc1	61.2	-7.8	49.4	14.8	61.0*	51.9
CCCN1C(=O)/C(=C/c2ccncc2)SC1=S	-27.1	-1.2	12.7	-53.5	-6.3	-4.0
CCCCC(=O)NC(c1ccc(Cl)cc1)c1ccc2cccnc2c1O (stereo unspecified)	85.9*	67.1*	84.4*	44.0	18.5	49.5
O=S1(=O)c2ccc(N3CCSCC3)cc2Oc2ccccc2CN1Cc1cn(Cc2ccc(F)cc2)nn1	nt	nt	nt	nt	-12.5	nt
CC(=O)CC[C@H]1CC[C@]2(CCCN(C(=O)C3CCCCC3)C2)O1	nt	nt	nt	nt	-21.4	nt
CC(C)(C)c1ccc(C(=O)O/N=C(\N)c2ccccn2)cc1	63.2	73.8*	88.3*	89.7*	86.3*	88.4*
COc1ccc(C2=Nn3c(nnc3-c3ccccc3F)SC2)cc1OC1CCOC1 (stereo unspecified)	23.9	7.2	55.3	-10.2	-61.9	-10.5
C=CCn1c(=O)/c(=C/c2ccc(Cl)cc2)s/c1=C(\C#N)c1nnc2n1CCCCC2	4.7	71.2*	21.4	-0.6	-8.3	4.4
Cc1csc(NC(=O)c2cn3ccccc3n2)n1	65.3	67.6*	-58.6	-50.6	26.9	-26.7
CSc1nc(N2CCN(Cc3ccc4c(c3)OCO4)CC2)c2ccccc2n1	85.9*	-5.5	21.0	8.5	nt	-11.9
COCCCn1cnnc1SCC(=O)Nc1ccc(S(=O)(=O)N2CCCC2)cc1	19.2	59.7*	30.3	8.5	9.0	-1.5
CS(=O)(=O)N(Cc1ccc(Cl)cc1)c1ccc(C(=O)N/N=C/c2cc3ccccc3nc2Cl)cc1	5.8	58.1*	1.8	-1.6	-24.0	-36.4
SMILES	Shn3 inh set2	LMP1 NFkB inh	NR5A2 inv ag	NCOA1 inh	SRC2 inh	NCOA3 inh
CC(=O)N(Cc1ccc(F)cc1)C1=C(NCCc2ccccc2)C(=O)c2ccccc2C1=O	38.1	75.8*	28.1	2.5	44.4	17.1
c1ccc2sc(Sc3ncnc4sccc34)nc2c1	-13.3	6.7	13.7	-18.8	30.6	-11.3
Cc1cccc(CS(=O)(=O)c2ncc(Cl)c(C(=O)NCc3ccccc3)n2)c1	95.3*	-8.3	5.5	-45.0	28.4	-6.6
O=S(=O)(c1cc(F)ccc1F)N1CCN(c2ncnc3ccccc23)CC1	87.9*	16.7	17.6	7.6	23.2	19.3
Cc1ccc(Cn2cc(CN3[C@@H](Cc4ccccc4)COc4cc(Br)ccc4S3(=O)=O)nn2)cc1	nt	nt	nt	nt	12.0	nt
COc1ccc(F)cc1-c1cc(C(C)=O)c2n(c1=O)CCC2	nt	nt	nt	nt	-12.0	nt
CCc1ccc(OCC(=O)O/N=C(\N)c2ccccn2)cc1	nt	nt	-119.8	-118.1	-65.1	-43.7
Cc1nnc(NC(=O)c2nc(S(=O)(=O)Cc3ccccc3)ncc2Cl)s1	91.5*	25.1	-8.5	-49.3	48.2	-14.5
CN(Cc1ccccc1)C(=O)OCc1cn(Cc2ccccc2)nn1	nt	nt	nt	nt	-5.5	nt
N/C(=N\OC(=O)c1cccc(F)c1)c1ccccn1	-0.6	23.1	-114.1	-119.8	-6.4	-68.0
COc1ccc(-n2nnnc2S(=O)(=O)CC(=O)N2CCCCC2)cc1	91.8*	61.1*	15.2	-5.1	-29.4	-44.4
Cc1ccc(O)c(N=Nc2nccs2)c1	92.8*	36.7	82.5*	72.7*	23.4	63.5*
NC(=O)c1cccc(-c2cnc(N)c(C(=O)c3cccnc3)n2)c1	-5.2	17.3	62.5	75.1*	nt	62.8*
CCOC(=O)[C@@]12CCCC=C1N(CCc1ccc(Cl)cc1)C(=O)[C@H]2CC(=O)NCc1ccccc1	nt	nt	nt	nt	6.6	nt
CCn1c2ccccc2c2cc(NC(=O)C(C)C)ccc21	11.6	-8.2	-29.7	13.0	17.1	24.5
CC1CCN(S(=O)(=O)c2ccc3c(c2)C(=NO)c2cc(S(=O)(=O)N4CCC(C)CC4)ccc2-3)CC1	95.0*	-166.2	-6.1	-30.5	-5.8	-7.0
Oc1ccc(CN2CCCCC2)c2cccnc12	79.4	-1.6	9.3	-3.8	-0.9	5.8
CCN=C1S/C(=C\c2ccc(O)c(OCC)c2)C(=O)N1CC	-29.6	-5.8	-5.4	-15.6	-28.7	-21.1
CCCCC1C(=O)N(c2ccccc2)N(c2ccc(O)cc2)C1=O (stereo unspecified)	80.0	54.6*	-8.6	-55.9	-91.5	-26.0
COc1ccc(C2=Nn3c(nnc3-c3ccccc3F)SC2)cc1OC1CCCC1	8.1	54.5*	-54.0	-223.3	-5.4	-183.7
CCN(CC)C(=O)CN1C(=O)C2CCCCN2C(=O)c2ccccc21 (stereo unspecified)	nt	nt	nt	nt	6.3	nt

Source: PubChem
